Measured values taken from the supplement of paper PMC6555819.

How the values were obtained:
Experiment in all cases: PBM binding z-score (relative to random genomic background probes); higher = stronger binding; sequences stand for … in GC…GCGATTGACAGCGTAGAATGAAGG
[1] = system: FXR:RXRa (NR concentration 270 nM, RXRa partner concentration 90 nM)
How it was run: (§1)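 Each nuclear receptor dimer, without ligand, was incubated for 1 h on custom Agilent 4×180K protein-binding microarrays. Binding was detected with antibodies against each partner (one per run), and scanned fluorescence was regression-normalized. The binding z-scores are referenced to random human genomic background probes.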

[2] = system: LXRa:RXRa (NR concentration 270 nM, RXRa partner concentration 90 nM)
How it was run: as §1

[3] = system: LXRa homodimer (NR concentration 270 nM)
How it was run: as §1

[4] = system: LXRb:RXRa (NR concentration 270 nM, RXRa partner concentration 90 nM)
How it was run: as §1

[5] = system: LXRb homodimer (NR concentration 270 nM)
How it was run: as §1

[6] = system: PPARa:RXRa (NR concentration 270 nM, RXRa partner concentration 90 nM)
How it was run: as §1

[7] = system: PPARg:RXRa (NR concentration 180 nM, RXRa partner concentration 90 nM)
How it was run: as §1

[8] = system: PPARg:RXRa 270nM:90nM, anti-RXR (NR concentration 270 nM, RXRa partner concentration 90 nM)
How it was run: as §1

[9] = system: PPARg:RXRa 30nM:10nM, anti-RXR (NR concentration 30 nM, RXRa partner concentration 10 nM)
How it was run: as §1

[10] = system: PPARg:RXRa 90nM:30nM, anti-RXR (NR concentration 90 nM, RXRa partner concentration 30 nM)
How it was run: as §1

[11] = system: PPARg:RXRa DBDmut IVT, anti-RXR (DBD mutation: RXRa K156A/R161A, NR concentration 270 nM, RXRa partner concentration 90 nM)
How it was run: as §1

[12] = system: PPARg:RXRa IVT, anti-PPARg (NR concentration 270 nM, RXRa partner concentration 90 nM)
How it was run: as §1

[13] = system: PPARg DBDmut:RXRa IVT, anti-PPARg (DBD mutation: PPARg1 K132A/R137A, NR concentration 270 nM, RXRa partner concentration 90 nM)
How it was run: as §1

[14] = system: PPARg DBDmut IVT, anti-PPARg (DBD mutation: PPARg1 K132A/R137A, NR concentration 270 nM)
How it was run: as §1

[15] = system: PPARg homodimer (NR concentration 180 nM)
How it was run: as §1

[16] = system: PXR:RXRa (NR concentration 270 nM, RXRa partner concentration 90 nM)
How it was run: as §1

[17] = system: PXR homodimer (NR concentration 270 nM)
How it was run: as §1

[18] = system: RARa:RXR (NR concentration 270 nM, RXRa partner concentration 90 nM)
How it was run: as §1

[19] = system: RARa homodimer (NR concentration 270 nM)
How it was run: as §1

[20] = system: RARb:RXRa (NR concentration 270 nM, RXRa partner concentration 90 nM)
How it was run: as §1

Sequence | PBM binding z-score [1] | PBM binding z-score [2] | PBM binding z-score [3] | PBM binding z-score [4] | PBM binding z-score [5] | PBM binding z-score [6] | PBM binding z-score [7] | PBM binding z-score [8] | PBM binding z-score [9] | PBM binding z-score [10] | PBM binding z-score [11] | PBM binding z-score [12] | PBM binding z-score [13] | PBM binding z-score [14] | PBM binding z-score [15] | PBM binding z-score [16] | PBM binding z-score [17] | PBM binding z-score [18] | PBM binding z-score [19] | PBM binding z-score [20]
TAGGCTAGGTCAGATCGGGCCAGTATACGCTATA | 1.84 | 0.947 | -0.397 | 0.688 | -0.542 | 1.42 | 0.684 | 0.646 | -0.0664 | 0.434 | 0.883 | 1.39 | -0.0594 | -0.524 | 0.195 | 1.54 | -0.57 | 1.55 | -0.477 | 3.3
TAGCCTAGGTCATGGGCCAGGATACCACGCGAAC | 4.32 | 3.44 | 0.422 | 2.16 | -0.43 | 4.16 | 3.93 | 3.93 | 1.12 | 2.85 | 1.37 | 3.45 | 0.121 | 0.0645 | 0.888 | 1.54 | -0.528 | 2.52 | -0.123 | 3.8
CGAACGAGGGCATGAGTTGATAGCAAATGCCGAT | 0.545 | 0.339 | -0.654 | 0.279 | -0.902 | 1.71 | 1.35 | 1.57 | 0.0506 | 0.976 | 3.29 | 2.03 | -0.334 | -0.825 | -0.0859 | 0.562 | -0.209 | 0.5 | -0.431 | 2.11
CGAACTAGGTCATCCAGTACAGTGAATACATTGA | 4.18 | 2.86 | 0.599 | 2.59 | 0.209 | 4.82 | 7.93 | 6.36 | 4.02 | 5.81 | 8.25 | 8.35 | 2.09 | 1.3 | 1.76 | 2.09 | 1.66 | 2.26 | 0.426 | 3.78
GCGACTGGGGCAAAGCAGGCTACCATAAGGTTGG | -0.319 | -0.696 | -0.699 | -0.682 | -0.971 | 0.527 | 0.941 | 0.966 | -0.413 | 0.272 | 4.44 | 3.34 | -0.239 | -0.307 | -0.349 | -0.574 | -0.689 | -0.126 | -1.27 | 0.579
GTACCAAGGTGAATAGGTCGTTGTTGAGTAGGCG | 0.827 | 0.686 | -0.152 | 0.303 | -0.821 | 2.07 | 1.18 | 1.21 | 0.0125 | 0.678 | 1.9 | 2.74 | 0.246 | -0.308 | 1.31 | 0.708 | -0.604 | 1.5 | 0.154 | 1.91
CCTAGTTTGTCAGGAGGTCACACACCGGATATGA | 3.37 | 3.76 | 3 | 3.64 | 1.48 | 4.17 | 2.45 | 3.15 | 1.26 | 2.39 | 1.14 | 2.9 | 1.37 | 1.6 | 4.45 | 4.63 | 1.7 | 5.02 | 2.79 | 3.46
GCGATTAGTTGAAAGGGCAACCGAATGATTCTCG | 0.286 | 0.514 | -0.112 | 0.595 | -0.521 | 1.88 | 1.74 | 3.51 | 1.24 | 2.72 | 0.242 | 0.29 | -0.291 | -0.4 | 0.619 | 0.575 | 0.0647 | 1.43 | -0.197 | 1.87
